Data published in PubChem BioAssay (NCATS).
Results filed as inconclusive are left out. Activity calls are given as the source filed them. The call rests on the fitted dose curve; in most records, active means well fitted inhibition curve with a large enough effect; inconclusive means small, poorly fitted or top-dose-only effect; inactive means flat fitted curve, though single readings scatter. Numbered stars: 1 amine (or outer) side, 2 acyl side, 3 side chain; on linkers, the order of the positions; unused ones are H or OH. Bridge positions count the residues as written; N and C are the ends. Square brackets hold non-standard residues; d marks the D form. Peptide text beside a SMILES is read from it. I, II: the chains in the order shown. Actinocin(9to1) = Cc1c2oc3c(C)ccc(C(=O)[*:1])c3nc-2c(C(=O)[*:2])c(N)c1=O; NMeV = CN[C@H](C(=O)O)C(C)C; Sar = CNCC(=O)O

Tests used:
[1] = qHTS profiling for inhibitors of Plasmodium falciparum proliferation (AID 504749); further: nearly all actives have a fitted effect of over 60% in size;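 on activity, negative = inhibition: 0% = DMSO vehicle and full inhibition = artemisinin control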; conditions: P. falciparum in erythrocytes, SYBR Green DNA, 72 h
In short: (§1)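 Three-day growth assay of blood-stage parasites in erythrocytes (0.3% parasitemia, 2.5% hematocrit) at 37 C, 5% CO2, quantified by SYBR Green DNA staining after overnight detergent lysis.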

[2] = test system: 3D7; experiment: as above; conditions: P. falciparum in erythrocytes, SYBR Green DNA, 72 h; series mostly up to 28.7 µM
In short: as §1

[3] = test system: 7G8; experiment: as above; conditions: P. falciparum in erythrocytes, SYBR Green DNA, 72 h; series mostly up to 28.7 µM
In short: as §1

[4] = test system: AA1029; experiment: as above; conditions: P. falciparum in erythrocytes, SYBR Green DNA, 72 h; series mostly up to 28.7 µM
In short: as §1

[5] = test system: AS120; experiment: as above; conditions: P. falciparum in erythrocytes, SYBR Green DNA, 72 h; series mostly up to 28.7 µM
In short: as §1

[6] = test system: ATS189; experiment: as above; conditions: P. falciparum in erythrocytes, SYBR Green DNA, 72 h; series mostly up to 28.7 µM
In short: as §1

[7] = test system: ATS95; experiment: as above; conditions: P. falciparum in erythrocytes, SYBR Green DNA, 72 h; series mostly up to 28.7 µM
In short: as §1

[8] = test system: C2A; experiment: as above; conditions: P. falciparum in erythrocytes, SYBR Green DNA, 72 h; series mostly up to 28.7 µM
In short: as §1

[9] = test system: CP185; experiment: as above; conditions: P. falciparum in erythrocytes, SYBR Green DNA, 72 h; series mostly up to 28.7 µM
In short: as §1

[10] = test system: CP191; experiment: as above; conditions: P. falciparum in erythrocytes, SYBR Green DNA, 72 h; series mostly up to 28.7 µM
In short: as §1

[11] = test system: CP192; experiment: as above; conditions: P. falciparum in erythrocytes, SYBR Green DNA, 72 h; series mostly up to 28.7 µM
In short: as §1

[12] = test system: CP194; experiment: as above; conditions: P. falciparum in erythrocytes, SYBR Green DNA, 72 h; series mostly up to 28.7 µM
In short: as §1

[13] = test system: CP201; experiment: as above; conditions: P. falciparum in erythrocytes, SYBR Green DNA, 72 h; series mostly up to 28.7 µM
In short: as §1

[14] = test system: CP203; experiment: as above; conditions: P. falciparum in erythrocytes, SYBR Green DNA, 72 h; series mostly up to 28.7 µM
In short: as §1

[15] = test system: CP211; experiment: as above; conditions: P. falciparum in erythrocytes, SYBR Green DNA, 72 h; series mostly up to 28.7 µM
In short: as §1

[16] = test system: CP215; experiment: as above; conditions: P. falciparum in erythrocytes, SYBR Green DNA, 72 h; series mostly up to 28.7 µM
In short: as §1

[17] = test system: CP217; experiment: as above; conditions: P. falciparum in erythrocytes, SYBR Green DNA, 72 h; series mostly up to 28.7 µM
In short: as §1

[18] = test system: CP237; experiment: as above; conditions: P. falciparum in erythrocytes, SYBR Green DNA, 72 h; series mostly up to 28.7 µM
In short: as §1

[19] = test system: CP238; experiment: as above; conditions: P. falciparum in erythrocytes, SYBR Green DNA, 72 h; series mostly up to 28.7 µM
In short: as §1

[20] = test system: CP247; experiment: as above; conditions: P. falciparum in erythrocytes, SYBR Green DNA, 72 h; series mostly up to 28.7 µM
In short: as §1

[21] = at 28.7 µM (top of the series), parasite line A
[22] = at 28.7 µM (top of the series), parasite line B
[23] = at 12.8 µM (top of the series), parasite line A
[24] = at 12.8 µM (top of the series), parasite line B
Potency means the concentration at half of the fitted maximal effect.

Cc1c(C(C)C)c(=O)n(-c2ccccc2)n1C
inactive: activity, negative = inhibition [1, 21] 5.32% | activity, negative = inhibition [1, 22] 0.527% | Potency [2] | Potency [3] | Potency [4] | Potency [5] | Potency [6] | Potency [7] | Potency [8] | Potency [9] | Potency [10] | Potency [11] | Potency [12] | Potency [13] | Potency [14] | Potency [15] | Potency [16] | Potency [17] | Potency [18] | Potency [19] | Potency [20]

O=S1(=O)c2cccc3cccc(c23)N1CCCN1CCN(c2ccc(F)cc2)CC1
active: Potency [3] 12600 nM
inactive: activity, negative = inhibition [1, 21] 7.63% | activity, negative = inhibition [1, 22] -0.586% | Potency [2] | Potency [4] | Potency [5] | Potency [6] | Potency [7] | Potency [8] | Potency [9] | Potency [10] | Potency [11] | Potency [12] | Potency [13] | Potency [14] | Potency [15] | Potency [16] | Potency [17] | Potency [18] | Potency [19] | Potency [20]

Cc1c2oc3c(C)ccc(C(=O)N[C@@H]4C(=O)N[C@H](C(C)C)C(=O)N5CCC[C@H]5C(=O)N(C)CC(=O)N(C)[C@@H](C(C)C)C(=O)O[C@@H]4C)c3nc-2c(C(=O)N[C@@H]2C(=O)N[C@H](C(C)C)C(=O)N3CCC[C@H]3C(=O)N(C)CC(=O)N(C)[C@@H](C(C)C)C(=O)O[C@@H]2C)c(N)c1=O (I: T[dV]P[Sar][NMeV] / II: T[dV]P[Sar][NMeV]; ester I:1-I:C, II:1-II:C; linker I:N-II:N via Actinocin(9to1))
active: Potency ([1]; parasite line A) 3.5 nM | Potency ([1]; parasite line B) 6.3 nM | Potency [2] 5.6 nM | Potency [3] 1.3 nM | Potency [4] 4.5 nM | Potency [5] 4.5 nM | Potency [6] 3.2 nM | Potency [7] 4 nM | Potency [8] 5.6 nM | Potency [9] 4.5 nM | Potency [10] 4.5 nM | Potency [11] 6 nM | Potency [12] 5.4 nM | Potency [13] 7.6 nM | Potency [14] 6 nM | Potency [15] 6 nM | Potency [16] 5.4 nM | Potency [17] 7.1 nM | Potency [18] 0.0708 nM | Potency [19] 1.8 nM | Potency [20] 7.1 nM

NCCC(O)(P(=O)(O)O)P(=O)(O)O
inactive: activity, negative = inhibition [1, 21] 4.48% | activity, negative = inhibition [1, 22] -11.5% | Potency [2] | Potency [3] | Potency [4] | Potency [5] | Potency [6] | Potency [7] | Potency [8] | Potency [9] | Potency [10] | Potency [11] | Potency [12] | Potency [13] | Potency [14] | Potency [15] | Potency [16] | Potency [17] | Potency [18] | Potency [19] | Potency [20]

COc1cc(OC)cc(OC)c1
inactive: activity, negative = inhibition [1, 21] 14.7% | activity, negative = inhibition [1, 22] 2.05% | Potency [2] | Potency [3] | Potency [4] | Potency [5] | Potency [6] | Potency [7] | Potency [8] | Potency [9] | Potency [10] | Potency [11] | Potency [12] | Potency [13] | Potency [14] | Potency [15] | Potency [16] | Potency [17] | Potency [18] | Potency [19] | Potency [20]

CCC(C(=O)OCCN(CC)CC)c1ccccc1 (stereo unspecified)
inactive: activity, negative = inhibition [1, 21] -4.21% | activity, negative = inhibition [1, 22] 8.52% | Potency [2] | Potency [3] | Potency [4] | Potency [5] | Potency [6] | Potency [7] | Potency [8] | Potency [9] | Potency [10] | Potency [11] | Potency [12] | Potency [13] | Potency [14] | Potency [15] | Potency [16] | Potency [17] | Potency [18] | Potency [19] | Potency [20]

NCCc1ccn[nH]1
inactive: activity, negative = inhibition [1, 23] 6.26% | activity, negative = inhibition [1, 24] 12.5% | Potency [2] | Potency [3] | Potency [4] | Potency [5] | Potency [6] | Potency [7] | Potency [8] | Potency [9] | Potency [10] | Potency [11] | Potency [12] | Potency [13] | Potency [14] | Potency [15] | Potency [16] | Potency [17] | Potency [18] | Potency [19] | Potency [20]

CCOC(=O)n1ccn(C)c1=S
inactive: activity, negative = inhibition [1, 23] 10% | activity, negative = inhibition [1, 24] -6.82% | Potency [2] | Potency [3] | Potency [4] | Potency [5] | Potency [6] | Potency [7] | Potency [8] | Potency [9] | Potency [10] | Potency [11] | Potency [12] | Potency [13] | Potency [14] | Potency [15] | Potency [16] | Potency [17] | Potency [18] | Potency [19] | Potency [20]

COc1cc2c(cc1OC)C(C(C(=O)N(CCc1ccc(OC)c(OC)c1OC)CCc1ccc(OC)c(OC)c1OC)c1ccccc1)=NCC2 (stereo unspecified)
inactive: activity, negative = inhibition [1, 21] 14.8% | activity, negative = inhibition [1, 22] -1.99% | Potency [5] | Potency [6] | Potency [8]
active: Potency [2] 4470 nM | Potency [3] 316 nM | Potency [4] 2510 nM | Potency [7] 3550 nM | Potency [9] 10000 nM | Potency [10] 10000 nM | Potency [11] 13500 nM | Potency [12] 13500 nM | Potency [13] 15100 nM | Potency [14] 6750 nM | Potency [15] 12000 nM | Potency [16] 6750 nM | Potency [17] 4470 nM | Potency [18] 2000 nM | Potency [19] 6310 nM | Potency [20] 4470 nM

C[C@]12CCC(=O)C=C1CC[C@H]1[C@@H]3CC[C@](O)(C(=O)CO)[C@@]3(C)C[C@H](O)[C@@]12F
inactive: activity, negative = inhibition [1, 21] 4.53% | activity, negative = inhibition [1, 22] 9.81% | Potency [2] | Potency [3] | Potency [4] | Potency [5] | Potency [6] | Potency [7] | Potency [8] | Potency [9] | Potency [10] | Potency [11] | Potency [12] | Potency [13] | Potency [14] | Potency [15] | Potency [16] | Potency [17] | Potency [18] | Potency [19] | Potency [20]

O=C(Nc1ccc(Cl)c(Cl)c1)C1CC1
inactive: activity, negative = inhibition [1, 21] -11.1% | activity, negative = inhibition [1, 22] -1.73% | Potency [2] | Potency [3] | Potency [4] | Potency [5] | Potency [6] | Potency [7] | Potency [8] | Potency [9] | Potency [10] | Potency [11] | Potency [12] | Potency [13] | Potency [14] | Potency [15] | Potency [16] | Potency [17] | Potency [18] | Potency [19] | Potency [20]
